# VLA-4 inh = inhibition in a human VLA-4 binding assay. P13612. AID 2557. inhibition, % (about 7 µM as worked out from the volumes in the protocol). VLA-4 expressing cells, ligand binding flow cytometry. actives 0.2% (n = 330,000); in the data active = inhibition above about 50%
# Target sequence (P13612 whole entry, looked up): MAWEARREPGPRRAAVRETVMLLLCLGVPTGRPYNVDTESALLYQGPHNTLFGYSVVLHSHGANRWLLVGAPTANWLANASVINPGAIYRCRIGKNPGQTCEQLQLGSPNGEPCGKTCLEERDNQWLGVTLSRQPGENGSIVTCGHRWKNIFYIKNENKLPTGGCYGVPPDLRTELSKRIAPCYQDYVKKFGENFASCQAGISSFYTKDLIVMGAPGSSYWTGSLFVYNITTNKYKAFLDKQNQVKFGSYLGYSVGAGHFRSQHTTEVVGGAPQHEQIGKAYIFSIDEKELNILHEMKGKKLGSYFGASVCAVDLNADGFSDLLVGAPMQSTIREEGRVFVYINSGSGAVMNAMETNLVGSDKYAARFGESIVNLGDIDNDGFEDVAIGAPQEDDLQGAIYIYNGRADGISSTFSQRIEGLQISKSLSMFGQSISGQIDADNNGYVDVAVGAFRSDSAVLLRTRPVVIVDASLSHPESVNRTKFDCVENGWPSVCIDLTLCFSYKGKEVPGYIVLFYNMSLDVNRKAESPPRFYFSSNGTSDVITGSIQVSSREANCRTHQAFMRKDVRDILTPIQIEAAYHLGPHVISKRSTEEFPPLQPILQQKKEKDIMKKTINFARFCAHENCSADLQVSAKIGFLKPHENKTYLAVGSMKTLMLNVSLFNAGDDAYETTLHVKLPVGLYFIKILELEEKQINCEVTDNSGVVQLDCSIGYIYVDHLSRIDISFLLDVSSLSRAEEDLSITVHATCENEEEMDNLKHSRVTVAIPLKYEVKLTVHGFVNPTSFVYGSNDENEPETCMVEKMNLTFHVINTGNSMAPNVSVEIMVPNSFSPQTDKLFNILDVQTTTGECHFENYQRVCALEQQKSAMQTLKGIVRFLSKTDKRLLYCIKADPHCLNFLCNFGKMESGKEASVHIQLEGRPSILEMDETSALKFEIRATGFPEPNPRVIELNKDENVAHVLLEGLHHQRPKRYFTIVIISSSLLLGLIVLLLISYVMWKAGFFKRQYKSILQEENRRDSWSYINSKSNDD
# Exocytosis inh = lytic granule exocytosis inhibition; TALL-104 LAMP-1 surface exposure, flow cytometry; cells stimulated with thapsigargin and PMA; inhibition, % at 10 µM; actives 0.66% (n = 360,000);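 active = inhibition above about 55%, limit read from the data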
# PG9 Ab binder = small molecules binding HIV-1 gp120 antibody PG9; AID 624416; TR-FRET gp120-PG9 antibody binding; inhibition, % at 6.7 µM; actives 0.43% (n = 360,000); in the data active = inhibition above about 8.5%
# ABCB6 inh MLPCN = inhibitors of human ABC transporter ABCB6; AID 602162; Q9NP58; fluorescence ratio to DMSO, % at 10 µM; actives 0.19% (n = 360,000); K562-ABCB6 porphyrin accumulation, flow cytometry, 1 h; active compounds read low;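 active = fluorescence ratio to DMSO below 75%, the collection mean minus 3 SD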;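 note: signal is porphyrin accumulated inside mitochondria; 100% equals median channel fluorescence of DMSO control wells; lower ratio means ABCB6 inhibition with less porphyrin fluorescence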
# Rev-erbA mod = Rev-erb alpha (human) modulation; activity, % at 10 µM; actives 0.79% (n = 370,000); AID 1259318; Rev-erbα–FITC-DNA binding, fluorescence polarization, 90 min; P20393;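 active = activity above about 14%, limit read from the data; passing the limit was not always enough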;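 note: 0% = DMSO wells with 35 nM protein and 100% = DMSO wells with 750 nM protein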
# Rev-erbA confirm = Rev-erb alpha (human) modulation, hit confirmation; shares compounds with Rev-erbA mod; Rev-erb alpha FITC-DNA binding, fluorescence polarization, 90 min; activation, % at 25 µM; actives 61% (n = 3,000);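 active = activation at or above a set limit, or at least 3 SD above the negative control mean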;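 note: 0% = 35 nM protein with DMSO and 100% = 750 nM protein high control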
# RORg DNA counter = RORgamma DNA-binding activity, dose-response counter-screen; shares compounds with Rev-erbA mod; purified RORgamma protein-FITC-DNA binding, fluorescence polarization; IC50, µM; actives 8% (n = 910);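 active = Compounds whose fitted half-maximal concentration for disrupting protein-DNA binding is below 10 micromolar; the record names Rev-erb in its text, so the target is in doubt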
# * marks the source's active call; other numbers are inactive results; i = inactive; x = not tested or not shown. The list is not random: actives were taken first. Their share in the collection is about 2%.
SMILES,VLA-4 inh,Exocytosis inh,PG9 Ab binder,ABCB6 inh MLPCN,Rev-erbA mod,Rev-erbA confirm,others
O=C(NCc1cc(C(F)(F)F)ccc1Cl)c1cccc2c1C(=O)c1ccc(Cl)cc1S2(=O)=O,-9.5,x,-1.0,x,31.7*,49.5*,RORg DNA counter=>40
COc1ccc(CCNC(=O)c2ccc3c(c2)ncn3C2CCCCC2)cc1,x,x,x,x,-5.2,x,
COc1ccc(-c2nc3ccccc3c(=O)n2Cc2ccccc2)cc1COc1ccc(NC(C)=O)cc1,x,x,x,x,-2.6,x,
CCc1ccc2nc(/N=C(\N)NC(=O)c3ccccc3)nc(C)c2c1,-8.1,-2.6,-2.6,94.0,23.3*,0.3,
CCCCN1C(=O)/C(=C/C=C2\SCCN2C)SC1=S,x,-1.7,-2.3,117.0,126.3*,46.8*,RORg DNA counter=>40
Cn1c2ccccc2c2cc(C(=O)OCC(=O)N3CC(=O)Nc4ccccc43)sc21,-12.0,1.8,2.0,93.0,73.8*,62.0*,
Cc1nnsc1-c1onc(C)c1C(=O)Nc1cc(Cl)cc(Cl)c1,13.0,-3.7,-1.1,95.0,24.8*,11.5,
O=C(CSc1nnc(-c2cccs2)n1-c1ccccc1)Nc1ccccc1,-5.7,-0.5,54.3*,102.0,111.8*,92.5*,
COc1ccc(-c2nnc(N3CCCCC3)c3ccccc23)cc1,-106.1,-0.5,x,94.0,x,x,
COC(=O)c1cc2c(c3c4ccccc4n(S(=O)(=O)c4cccc(C)c4)c13)C(=O)N(Cc1ccc(N(C)C)cc1)C2,x,x,4.9,x,3.5,x,
CCOC(=O)N1CCN(S(=O)(=O)c2ccc(C(=O)Nc3nc4ccc(F)cc4s3)cc2)CC1,8.9,2.8,-0.4,95.0,x,x,
O=C(Nc1cc(Cl)cc(Cl)c1)Nc1cnccn1,6.3,3.7,-3.0,84.0,12.4*,2.1,
CC(=O)Nc1nc(CC(C)C)cc2c1c(=O)oc1ccccc12,1.6,0.2,5.8,96.0,26.9*,2.8,
OC(c1cc(F)cc(Cl)c1)c1ncc(-c2ccc3ccccc3c2)[nH]1 (configuration not stated),x,-9.9,-0.1,104.0,14.1*,-4.2,
Cc1c(C(=O)Nc2ccccn2)sc2nc3n(c(=O)c12)CCC3,8.3,-3.4,-0.2,95.0,5.5,x,
O=C(CSc1nc(-c2ccc(F)cc2)nc2ccc(F)cc12)Nc1cccc(C(=O)O)c1,5.8,-1.1,7.8,87.0,2.5,x,
CCCCn1c(=O)[nH]c(=O)c2c1nc(-c1ccc(OCCC)c(OCC)c1)n2C,3.2,0.8,-0.1,96.0,21.3*,-6.1,
CCOC(=O)[C@@]12CCCC=C1N(CCc1ccc(Cl)cc1)C(=O)[C@H]2CC(=O)N1CCC(c2ccccc2)CC1,x,x,x,x,13.7,x,
CCOC(=O)C(Cc1ccccc1)P(=O)(OCC)OCC (configuration not stated),x,x,x,x,-2.9,x,
COC(=O)[C@]12C[C@H](CC(=O)NCc3ccc(OC)c(OC)c3)C(=O)N(CCc3ccc(OC)c(OC)c3)C1=C[C@H](C(C)C)O[C@@H]2C1CC1,x,x,x,x,-4.3,x,
Cc1ccc2nc(-c3cccnc3SCC(=O)N3c4ccccc4CC3C)[nH]c2c1 (configuration not stated),3.6,-0.9,-0.5,96.0,32.7*,19.6*,
CCOC(=O)C1CCN(C(c2cc3ccc(C)c(C)c3[nH]c2=O)c2nnnn2C2CCCCC2)CC1 (configuration not stated),-6.4,-3.2,-1.9,97.0,68.9*,96.9*,
Cc1ccc(-n2c(Cc3cccs3)nnc2SCC(=O)Nc2ccc(OCc3ccccc3)cc2)cc1,x,x,x,x,-6.3,x,
Cc1cccc(CCNC(=O)Cn2nc(-c3ccccc3)ccc2=O)c1,x,x,x,x,0.7,x,
CCN1/C(=C/c2ccc3cc(C)ccc3[n+]2CC)Sc2cc(C)ccc21,x,85.3*,-6.1,i,28.6*,51.3*,RORg DNA counter=>40
SMILES,VLA-4 inh,Exocytosis inh,PG9 Ab binder,ABCB6 inh MLPCN,Rev-erbA mod,Rev-erbA confirm,others
Cc1[nH]c2ccccc2c1/C=N/Nc1ccc([N+](=O)[O-])cc1,i,-2.2,-1.2,i,21.8*,16.0,
CN=C1S/C(=C/c2cc(C)n(-c3ccc(Cl)cc3F)c2C)C(=O)N1C,x,x,x,x,0.4,x,
CN1CCS/C1=C/C=C1\SC(=S)N(CC(=O)O)C1=O,37.5,-0.9,-25.0,112.0,301.9*,246.3*,RORg DNA counter=>40
FC(F)(F)c1cc(-c2ccccc2)nc2nc(N3CCOCC3)sc12,4.9,1.5,1.1,97.0,24.5*,8.5,
Cc1nc(C)c(-c2ccc(SCC(=O)Nc3cccc(Cl)c3)nn2)s1,2.7,6.5,-13.7,96.0,24.3*,10.4,
Cc1nc(N2CCN(c3ccccn3)CC2)c2c(C)c(C(=O)Nc3ccc(Br)cc3C)sc2n1,-6.4,10.1,1.1,105.0,40.2*,-13.2,
COc1ccc(CNC(=O)C(C#N)c2nc3ccccc3nc2N2CCCC2)cc1 (configuration not stated),11.8,-0.3,0.1,101.0,41.9*,23.0*,
COC(=O)c1ccc2nc(Nc3nc4c(F)cc(F)cc4s3)sc2c1,31.7,-3.9,0.4,98.0,37.6*,33.0*,RORg DNA counter=>40
Clc1ccc2nc(CNc3nc(N4CCOCC4)nc4c3ncn4-c3ccsc3)[nH]c2c1,x,x,x,x,-2.4,x,
CC1(C(=O)NS(=O)(=O)c2cccc(C#N)c2)CCN1C(=O)Cc1ccc(-c2ccccc2)cc1 (configuration not stated),x,3.8,0.0,97.0,-3.5,x,
O=C(Nc1ccc(-c2nc3ccccc3o2)cc1)c1ccc(N2CCOCC2)c([N+](=O)[O-])c1,4.2,-2.8,-1.0,93.0,-0.1,x,
O=C(Nc1nc2ccccc2[nH]1)C1CCN(C(=O)c2ccc(F)cc2)CC1,-2.1,-4.8,0.1,98.0,1.7,x,
Cc1ccc[n+](-c2nc([O-])sc2/C=N/Nc2ccc([N+](=O)[O-])cc2)c1,6.5,6.9,-4.1,94.0,26.5*,14.3,
COc1ccc(S[C@]2(C(=O)N3CCOCC3)CC(=O)N(C(=O)Nc3ccc(C)c(Cl)c3)[C@@H]2c2ccc(OC)cc2)cc1,x,x,x,x,2.4,x,
Nc1nc2c(ncn2[C@@H]2O[C@H](C(=O)NCCCc3ccccc3)[C@@H](O)[C@H]2O)c(=O)[nH]1,x,x,0.2,x,-2.4,x,
CC1(C)CCC(C)(C)c2cc(NC(=O)c3ccc(C(=O)O)cc3)ccc21,x,x,x,x,-1.9,x,
Oc1ccccc1C=NC(N=Cc1ccccc1O)c1ccccc1O (configuration not stated),x,x,2.7,x,0.0,x,
COCCCNC(=O)C[C@H]1C[C@@]2(C(=O)OC)C(=C[C@H](COCc3ccccc3)O[C@@H]2C)N(Cc2cccc3ccccc23)C1=O,x,x,x,x,-2.0,x,
O=c1c2ccccc2ncn1-c1ccc(Cl)c(Cl)c1,-13.3,-1.8,-1.0,108.0,29.5*,36.8*,RORg DNA counter=>40
C#CCNC(=O)C[C@H]1C(=O)N(CCCOC)C2=CCCCC[C@]21C(=O)OC,x,x,x,x,4.0,x,
CCOC(=O)Cn1c(=NC(=O)c2cccs2)sc2cc(C(=O)OC)ccc21,4.3,1.6,1.4,93.0,85.4*,74.8*,RORg DNA counter=>40

# From PubChem
